# NPC1 promoter act: activates the NPC1 promoter. Huh7 NPC1 promoter luciferase reporter, 24 h. Potency, µM (top dose mostly 9.22 µM), for inactives: at the top dose activation, hits mostly activators. 2.4% of 320,000 active. AID 485313; note: % of control where 0% means no effect; nearly all actives have a fitted effect of over 60% in size
#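 Luciferase expression driven by the NPC1 promoter was measured in stably transfected Huh7 cells after a 24 h compound incubation, using a luciferase reagent and a luminescence read.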
# ELG1 DNA repair: ELG1-dependent DNA repair inhibition | HEK293T ELG1-luciferase reporter, luminescence, 16 h; DNA damage induced by 5-fluorouridine | Potency, µM (highest dose often 46.1 µM), for the others: at the top dose activity change, negative = inhibition, most hits filed as inhibitors | 2.3% of 330,000 active | AID 504467; note: % is set by controls: 0 for no effect and ±100 for the full control effect; nearly all actives have a fitted effect of over 55% in size
#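 DMSO vehicle served as the neutral condition. Each well held 2,000 cells given 5-fluorouridine plus compound; after 16 hr at 37 °C/5% CO2, ONE-Glo was added and luciferase measured 30 min later.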
# ELG1 genotox: genotoxicity induction in ELG1-luciferase HEK293T cells; 1.3% of 330,000 active; AID 504466; HEK293T ELG1-luciferase reporter, luminescence, 16 h; Potency, µM (series often up to 46 µM), inactives show top-dose activity change, positive = activation, most hits filed as activators; note: % of control where 0% means no effect; nearly all actives have a fitted effect of over 60% in size
#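 Genotoxic stress is detected as increased luminescence from luciferase-tagged ELG1 in HEK293T cells, measured with ONE-Glo after a 16 hr treatment at 37 °C.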
# Rab9 prom act: Rab9 promoter activation; AID 485297; Huh7 Rab9 promoter-luciferase reporter, luminescence, 24 h; Potency, µM (highest dose often 9.22 µM), for the others: at the highest dose activation, negative = inhibition, usual class: activators; 2.8% of 320,000 active; note: % of control where 0% means no effect; nearly all actives have a fitted effect of over 60% in size
#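 Promoter activation is measured as luciferase luminescence in Huh7 cells stably transfected with a Rab9 promoter–luciferase construct, following 24 h compound exposure at 37 °C and 10 min reagent incubation at ambient temperature.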
# FLuc modulator: firefly luciferase modulation, counter-screen for miR-21 project. P08659. purified FLuc, Km substrates, luminescence inhibition. Potency, µM (series often up to 57.5 µM), without a hit: at the highest dose activity change, negative = inhibition, hits mostly inhibitors. 6.9% of 360,000 active;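 note: plate controls were vehicle for no effect and reference inhibitor for full effect; nearly all actives have a fitted effect of over 55% in size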
# Target sequence (P08659 whole entry, looked up): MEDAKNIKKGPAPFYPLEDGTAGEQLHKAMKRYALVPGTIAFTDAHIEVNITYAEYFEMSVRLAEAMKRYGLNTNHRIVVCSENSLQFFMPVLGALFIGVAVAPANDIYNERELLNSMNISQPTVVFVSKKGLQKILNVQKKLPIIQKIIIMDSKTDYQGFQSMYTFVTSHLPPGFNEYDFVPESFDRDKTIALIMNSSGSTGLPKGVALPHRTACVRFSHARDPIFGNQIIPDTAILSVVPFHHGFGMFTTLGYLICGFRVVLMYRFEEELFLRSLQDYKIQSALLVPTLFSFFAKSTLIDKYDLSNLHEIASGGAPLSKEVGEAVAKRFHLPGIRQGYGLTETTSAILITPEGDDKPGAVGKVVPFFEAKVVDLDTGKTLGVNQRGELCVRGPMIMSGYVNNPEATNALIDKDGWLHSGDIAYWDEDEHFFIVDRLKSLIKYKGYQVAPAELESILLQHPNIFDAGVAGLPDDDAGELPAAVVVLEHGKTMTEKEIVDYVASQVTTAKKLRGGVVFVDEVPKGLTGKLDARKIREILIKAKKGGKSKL
#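 Biochemical qHTS of compounds, final roughly 60 µM downward over six points, against 10 nM purified firefly luciferase using Km concentrations of substrates (10 uM D-luciferin, 10 uM ATP) in Tris acetate pH 7.5 buffer; luminescence output.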
# SMN2 splice enh: enhancers of SMN2 splice variant expression; HEK293 SMN2-luciferase splicing reporter, luminescence, 30-36 h; Potency, µM (titrated, usually from 46.1 µM), for inactives: at the top dose activity change, positive = activation, actives largely listed as activators; 2.8% of 210,000 active; note: % of control where 0% means no effect; nearly all actives have a fitted effect of over 55% in size
#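 qHTS luciferase splicing reporter: luminescence rises when SMN2 exon 7 is included in transfected HEK293 cells. Compound exposure lasted 30-36 h at 37C, with 4.5 mM final sodium butyrate as control, followed by a ONE-Glo read.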
# * hit, by the source's call; ? = inconclusive; / = no result shown; [ ] = dose if it differs, or a comment. In the library only some 9.2% were active in any assay of this set; here they are far more common. Calls come from the whole dose curve; as a rule, active = well fitted curve in the direction sought with a large enough effect; inconclusive = small, poorly fitted or top-dose-only effect, or another doubt; inactive = no such curve, though single readings can be large; an effect the other way counts as inactive or inconclusive. Potency is the fitted concentration of half-maximal effect.
SMILES,NPC1 promoter act,ELG1 DNA repair,ELG1 genotox,Rab9 prom act,FLuc modulator,SMN2 splice enh
CSc1ncccc1C(=O)OCC(=O)c1cccs1,-4%,2%,0%,-2%,19µM*,5%
Cc1oc2ccc(O)cc2c1C(=O)OC(C)C,-2%,?,15%,1%,15µM*,-12%
Oc1ccc(O)cc1,-32%[46.1 µM],/,/,-42%[46.1 µM],/,9%
O=C(O)CCNC(=O)OCC1c2ccccc2-c2ccccc21,0%,-12%,-1%,6%[1.84 µM],-19%,/
O=C(O)C1CSC(c2coc3ccccc3c2=O)N1 (stereo not given),1%,-1%,1%,-9%,3%,19%
COC(=O)c1ccc(N2CCCCC2)c(N)c1,?,?,?,3.5µM*,11µM*,22µM*
Cn1c(=O)c2c(nc(CN3CCN(c4ccc(F)cc4)CC3)n2Cc2ccccc2F)n(C)c1=O,-1%,6.5µM*,-2%,-6%,-1%,-46%
O=C(Nc1ccccc1)c1ccc2ccccc2n1,20%,?,?,?,4.8µM*,?
CCOC(=O)c1cnc(-c2ccccc2)nc1N1CCOCC1,-4%,?,-10%,-6%,-2%,2%
O=C(COC(=O)c1ccc2[nH]c3c(c2c1)CCCC3)Nc1ccccc1Cl,-2%,?,?,-3%,-8%,/
Cc1ccc(Cc2cnc(NC(=O)C3CCCO3)s2)cc1 (stereo not given),1.1µM*,?,?,1.3µM*,3µM*,14µM*
Cc1cccc(OCc2nc3ccccc3n2C)c1,?,?,?,?,24µM*,/
O=C(N/N=C/c1c[nH]c2ccc(Br)cc12)c1ccccn1,1%,15%,2%,0%,?,9%
O=C1OC2(CCCC2)OC(=O)C1=Cc1c[nH]c2ccccc12,1.1µM*,?,?,0.89µM*,-5%,/
Cc1ccc(C2N=C(N)Nc3nc(=O)c4ccccc4n32)cc1 (stereo not given),-6%,26%,7%,-1%,3%,/
COc1cccc(N=Cc2c(O)c3ccccc3oc2=O)c1,0%,-6%,0%,6%,1.9µM*,/
Cc1ccc2nc(-c3ccc(-c4ccccn4)s3)cn2c1,0.45µM*,?,1.6µM*,0.4µM*,0.19µM*,/
Cc1ccc(OCc2cn3cccnc3n2)cc1,3.5µM*,?,18µM*,2.8µM*,21µM*,8.9µM*
COc1cc(NC(C)=O)ccc1NC(=O)c1cc2ccccc2o1,?,?,?,?,3%,/
CC(C)(C)C1CCc2c(sc3nc(-c4cc5cc(Br)ccc5oc4=O)[nH]c(=O)c23)C1 (stereo not given),/,/,/,/,-13%,/
Cc1oc(-c2ccc(C(=O)NCCc3ccc(Cl)cc3)cc2)nc1CSc1ccccc1,/,/,/,/,-1%,/
N#Cc1c(NC(=O)c2nc3ncccn3n2)sc2c1CCCCC2,1.8µM*,?,2.3µM*,4.5µM*,13µM*,7.9µM*
Cc1nc2sc(-c3ccccc3)cc2c(=O)n1N,0.1µM*,?,?,?,0.67µM*,/
O=C1/C(=C\c2ccc(O)c(O)c2)C(c2ccccc2)=NN1c1ccccc1,-12%,-5%,8%,-13%,19µM*,-2%
O=C(CCC(=O)Nc1ccc(F)cc1)N/N=C/c1cc([N+](=O)[O-])ccc1O,-3%,?,-6%,-6%,-11%,10%
SMILES,NPC1 promoter act,ELG1 DNA repair,ELG1 genotox,Rab9 prom act,FLuc modulator,SMN2 splice enh
CCOC(=O)c1sc(S(C)(=O)=O)c2c1CC(C)(C)C/C2=N/O,-3%,-10%,-6%,-1%,2%,/
CC1=NNC(=O)c2ccccc2O1,-1%,0%,2%,-3%,-10%,12%
O=C(CNC(=O)c1cnccc1C(F)(F)F)c1cccc(Cl)c1,0%,17%,-7%,-1%,-1%,/
CN(C)C(=S)Nc1ccc(S(=O)(=O)N2CCCCC2)cc1,1%,?,-3%,-8%,-1%,/
O=C(NCCc1ccccc1)C(c1ccccc1F)N(C(=O)c1csnn1)C1CC1 (stereo not given),3%,-2%,-7%,-1%,7%,/
CCC(C)NC(=O)c1[nH]c2cc(OC)ccc2c1Sc1ccc(C)cc1 (stereo not given),/,/,/,/,-4%,/
COc1ccc(C(=O)Nn2c(SCC(=O)NCc3ccco3)nc3ccccc3c2=O)cc1,0.32µM*,?,?,0.089µM*,0.21µM*,?
CCn1c(=O)c2sccc2n2c(CCCC(=O)Nc3ccc(OC)c(OC)c3)nnc12,/,/,/,/,-1%,/
Clc1ccc(C2=NN(c3ccccc3)C(c3ccco3)C2)cc1 (stereo not given),8%,?,-1%,-5%,?,/
Cc1cccc(OCCn2nnc3ccccc32)c1C,?,?,?,27%,17µM*,/
NC(=O)CSc1nnc2ccc(-c3ccc(F)cc3)nn12,-1%,-1%,6%,-16%,-1%,11%
CCCCc1ccc(NC(=O)CSC2=C(C#N)C(c3ccco3)C3=C(CCCC3=O)N2)cc1 (stereo not given),1%,18µM*,-9%,1%,-1%,-30%
CCOC(=O)c1[nH]c(C)c(C(=O)NCC2CCCO2)c1C (stereo not given),1%,0.73µM*,-4%,5%,0%,-16%
CCN(CC)S(=O)(=O)c1ccc2nc(NC(=O)c3cccs3)sc2c1,23%,?,?,?,15µM*,?
CCOc1ccc2nc(N3CCCC(C(=O)Nc4ccc(Br)c(C)c4)C3)sc2c1 (stereo not given),/,/,/,/,6µM*,24%
CC(=O)Oc1ccc2c(=O)c(N3C(=O)c4ccccc4C3=O)c(C)oc2c1,1%,11%,1%,2%,-2%,?
COc1cccc2c(=O)c(C(=O)NCc3cccs3)c[nH]c12,?,?,?,3.5µM*,9.5µM*,?
Cc1ccc(NC(=O)CN2CCCCCC2)c(Br)c1,4µM*,?,?,4µM*,12µM*,11%
O=C1CC(=Nc2ccccc2)NN1c1ccccc1,-1%,-1%,-6%,1%,17µM*,-2%
Cc1ccc(NC(=O)Nc2ccc3c(c2)OCO3)cc1F,1.1µM*,?,9.2µM*,1.3µM*,0.6µM*,/
COc1cc(-c2noc(CCCC(=O)Nc3cccnc3)n2)cc(OC)c1OC,-2%,-17%,1%,0%,-1%,/
